In PubChem BioAssay (EPA / NIEHS) one finds outcome and AC50 data, which are given here for four molecules.

Assay [1] is described as follows: ATG_GLI_CIS: Attagene CIS-FACTORIAL HepG2 Assay for human Zinc Finger Protein GLI1 (AID 2282945). Particulars: HepG2, Attagene cis-factorial reporter mRNA, GLI element; actives raise or lower the signal. A digest of the protocol: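 Bidirectional curve fits relative to DMSO, using reporter mRNA levels from RT-PCR plus capillary electrophoresis. Cells were HepG2 transiently carrying cis-regulated reporter constructs, harvested 24 h after dosing.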

The target of assay [2] is Bile acid receptor (Homo sapiens) (UniProt Q96RI1). Put plainly: ATG_IR1_CIS: Attagene CIS-FACTORIAL HepG2 Assay for human Nuclear Receptor Subfamily 1 Group H Member 4 (NR1H4), IR1 submotif (AID 2282946). Conditions: IR1 reporter transcription, actives raise or lower the signal. The procedure, abridged: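 HepG2 cells transiently transfected with multiplexed cis-element reporter units read endogenous transcription factor activity. After 24 h compound exposure, reporter mRNA was quantified by RT-PCR, fluorescent labelling, HpaI digestion and capillary electrophoresis; bidirectional fitting versus DMSO baseline.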

Assay [3] in a line: ATG_ISRE_CIS: Attagene CIS-FACTORIAL HepG2 Assay for human Interferon Regulatory Factor 1 (IRF1) binding to an Interferon-Stimulated Response Element (ISRE) (AID 2282948). Conditions: HepG2 ISRE cis-reporter (Attagene), mRNA transcription readout; actives raise or lower the signal. A digest of the protocol:
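Signal reflects induction or loss of ISRE-linked reporter mRNA in transiently transfected HepG2 cells after a 24 h treatment, detected by fluorescent RT-PCR fragments on capillary electrophoresis and normalised to DMSO.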

Assay [4] can be described thus: ATG_M_32_CIS: Attagene CIS-FACTORIAL HepG2 Assay for M32 Transcription Factor (Internal Marker) (AID 2282949).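 Further: background control marker of the multiplexed CIS panel rather than a real target.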 Conditions: HepG2 Attagene cis-factorial M32 reporter, mRNA; actives raise or lower the signal. The procedure, abridged:
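Transient MRTU transfection of HepG2; 24 h compound treatment; TriZol RNA, oligo(dT) RT, reporter PCR, 6-FAM primer extension, HpaI cut, CE. Gain/loss of signal vs DMSO.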

Assay [5] in a line: ATG_M_06_CIS: Attagene CIS-FACTORIAL HepG2 Assay for M06 Transcription Factor (Internal Marker) (AID 2282950). Conditions: HepG2 Attagene CIS-FACTORIAL M06 internal marker reporter; actives raise or lower the signal. A digest of the protocol: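 Cells (HepG2, transiently carrying cis-driven reporter units) receive chemical for 24 h before RNA isolation. Reporter cDNA is PCR-amplified, FAM-labelled by primer extension, HpaI-digested and sized on a capillary analyser.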

Assay [6] addresses Hypoxia-inducible factor 1-alpha (Homo sapiens) (UniProt Q16665). Put plainly: ATG_HIF1a_CIS: Attagene CIS-FACTORIAL HepG2 Assay for human Hypoxia Inducible Factor 1 (HIF1A) (AID 2282951). Conditions: HepG2 Attagene cis-factorial HIF1a reporter transcription; actives raise or lower the signal. A digest of the protocol: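 HepG2 cells transiently transfected with multiplexed cis-promoter reporter units; reporter mRNA read 24 h after dosing by RT-PCR, 6-FAM primer-extension labelling, HpaI digestion and capillary electrophoresis. Bidirectional fit versus DMSO baseline.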

Assay [7] concerns the target Heat shock factor protein 1 (Homo sapiens) (UniProt Q00613). Put plainly: ATG_HSE_CIS: Attagene CIS-FACTORIAL HepG2 Assay for human Heat Shock Transcription Factor 1 (HSE) (AID 2282953). Particulars: HepG2 HSE cis-reporter, Attagene RNA transcription; actives raise or lower the signal. The procedure, abridged:
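Liver-derived HepG2 cells carry transiently introduced multiple reporter units governed by cis promoters. Reporter RNA measured 24 h post-dose through reverse transcription, PCR amplification, fluorescent labelling and capillary electrophoresis, normalised to DMSO.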

Assay [8] can be described thus: ATG_MRE_CIS: Attagene CIS-FACTORIAL HepG2 Assay for human Metal Responsive Element (MRE) (AID 2282954). Particulars: HepG2 MRE cis-reporter transcription, Attagene multiplex; actives raise or lower the signal. A digest of the protocol:
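Multiplexed cis-reporter assay in human HepG2 liver cells, 24 h incubation with test chemical. Reporter transcripts measured by RT-PCR and capillary electrophoresis; values from bidirectional curve fitting versus DMSO.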

Assay [9] in a line: ATG_PBREM_CIS: Attagene CIS-FACTORIAL HepG2 Assay for human Phenobarbital-responsive Enhancer Module (PBREM) (AID 2282955). Conditions: HepG2 PBREM cis-reporter, Attagene multiplexed transcription; actives raise or lower the signal. A digest of the protocol: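 HepG2 cells transiently transfected with multiple cis-regulated reporter transcription units; endogenous factor activity at the PBREM element measured as reporter mRNA 24 h after dosing, via RT-PCR and capillary electrophoresis of fluorescent fragments; bidirectional fitting versus DMSO.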

In assay [10] the target is Paired box protein Pax-6 (Homo sapiens) (UniProt P26367). Put plainly: ATG_Pax6_CIS: Attagene CIS-FACTORIAL HepG2 Assay for human Paired Box 6 (PAX6) (AID 2282956). Particulars: HepG2 CIS-FACTORIAL PAX6 reporter transcription, RNA readout; actives raise or lower the signal. A digest of the protocol:
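Values derive from bidirectional curve fitting of reporter mRNA signal relative to DMSO. HepG2 cells bearing transfected cis-regulated MRTUs were exposed for 24 h; transcripts were read by RT-PCR and capillary electrophoresis.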

Assay [11] in a line: ATG_PXRE_CIS: Attagene CIS-FACTORIAL HepG2 Assay for human Pregnane X Receptor Element (PXRE) (AID 2282957). Conditions: HepG2 Attagene CIS-FACTORIAL PXRE reporter, mRNA; actives raise or lower the signal. A digest of the protocol: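 Read-out: fluorescence of reporter-specific RT-PCR products resolved by capillary electrophoresis, fitted bidirectionally relative to DMSO. Human HepG2 liver cells carried transfected cis-promoter reporter units and were exposed to chemicals for 24 h.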

The nature of assay [12]: ATG_PPRE_CIS: Attagene CIS-FACTORIAL HepG2 Assay for human Peroxisome Proliferator-activated Response Element (PPRE) (AID 2282958). Conditions: HepG2 PPRE cis-element reporter, Attagene transcription factor profiling; actives raise or lower the signal. A digest of the protocol:
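HepG2 cells transiently transfected with multiplexed cis-element reporter units measure endogenous transcription factor activity. After 24 h compound exposure, reporter mRNA is quantified by RT-PCR, 6-FAM labeling, HpaI digestion and capillary electrophoresis; bidirectional fits are made against DMSO baseline.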

The nature of assay [13]: ATG_RORE_CIS: Attagene CIS-FACTORIAL HepG2 Assay for human RAR-related Orphan Receptor Element (RORE) (AID 2282959). Conditions: HepG2 Attagene cis-factorial RORE reporter, mRNA; actives raise or lower the signal. A digest of the protocol:
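HepG2 cells transiently transfected with multiple cis-element reporter transcription units, exposed to chemical for 24 h. Reporter mRNA quantified by RT-PCR, 6-FAM primer-extension labeling, HpaI digestion and capillary electrophoresis; bidirectional fit versus DMSO baseline.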

A short description of assay [14]: ATG_Sox_CIS: Attagene CIS-FACTORIAL HepG2 Assay for human SRY-box transcription factor (SOX) (AID 2282960). Conditions: HepG2 Attagene cis-factorial SOX reporter, mRNA; actives raise or lower the signal. The procedure, abridged:
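HepG2 cells transiently transfected with cis-element-driven multiple reporter transcription units, dosed 24 h; reporter mRNA measured by RT-PCR, FAM labelling, HpaI digestion and capillary electrophoresis. Bidirectional fit versus DMSO baseline.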

Assay [15] deals with Transcription factor Sp1 (Homo sapiens) (UniProt P08047). Put plainly: ATG_Sp1_CIS: Attagene CIS-FACTORIAL HepG2 Assay for human Specificity Protein 1 (Sp1) (AID 2282961). Conditions: HepG2 Sp1 cis-reporter transcription, actives raise or lower the signal. A digest of the protocol: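 HepG2 cells transiently transfected with multiple reporter transcription units driven by cis-regulatory elements; Sp1-responsive reporter mRNA measured 24 h after dosing by RT-PCR and capillary electrophoresis fluorescence, fitted bidirectionally against DMSO baseline.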

Assay [16] is described as follows: ATG_SREBP_CIS: Attagene CIS-FACTORIAL HepG2 Assay for human Sterol Regulatory Element Binding (SREBP) (AID 2282962). Conditions: HepG2 Attagene cis-factorial SREBP reporter, mRNA; actives raise or lower the signal. A digest of the protocol:
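Values derive from bidirectional curve fitting with DMSO as baseline. The underlying measurement is reporter mRNA from cis-element-regulated units in transiently transfected HepG2, quantified by RT-PCR and capillary electrophoresis after 24 h exposure.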

The nature of assay [17]: ATG_TA_CIS: Attagene CIS-FACTORIAL HepG2 Assay for human TA Basal Promoter (AID 2282964). Particulars: HepG2 Attagene CIS-factorial TA basal promoter reporter; actives raise or lower the signal. The procedure, abridged:
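Background internal-marker endpoint from a 52-component HepG2 cis-reporter panel. Cells treated 24 h; reporter transcripts quantified via RT-PCR and CE fluorescence against DMSO baseline.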

Assay [18] addresses Signal transducer and activator of transcription 3 (Homo sapiens) (UniProt P40763). Put plainly: ATG_STAT3_CIS: Attagene CIS-FACTORIAL HepG2 Assay for human Signal Transducer and Activator of Transcription 3 (STAT3) (AID 2282963). Conditions: HepG2, Attagene cis-factorial STAT3 reporter transcription; actives raise or lower the signal. A digest of the protocol: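 Cis-factorial format: endogenous transcription factors in HepG2 drive transfected reporter units. After 24 h treatment, reporter RNA was reverse-transcribed, amplified, FAM-labelled and HpaI-digested before CE analysis; activity scored in both directions against DMSO.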

A short description of assay [19]: ATG_GRE_CIS: Attagene CIS-FACTORIAL HepG2 Assay for human Glucocorticoid Response Elements (GRE) (AID 2282947). Particulars: HepG2 GRE cis-reporter, Attagene multiplex mRNA; actives raise or lower the signal. The procedure, abridged:
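Multiplexed cis-reporter mRNA induction, HepG2, 24 h post-dose. RT-PCR, FAM-labelled, HpaI-digested amplicons by CE. Bidirectional fit vs DMSO.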

The target of assay [20] is Hepatocyte nuclear factor 6 (Homo sapiens) (UniProt Q9UBC0). Put plainly: ATG_HNF6_CIS: Attagene CIS-FACTORIAL HepG2 Assay for human Hepatocyte Nuclear Factor 6 (HNF6) (AID 2282952). Particulars: HepG2 Attagene cis-factorial HNF6 reporter transcription; actives raise or lower the signal. The procedure, abridged:
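Readout: fluorescent reporter-transcript fragments resolved by capillary electrophoresis after RT-PCR, reflecting endogenous factor activity in transfected HepG2. Exposure 24 h. Gain or loss of signal fitted bidirectionally against DMSO.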

The source made the active and inactive calls. How the source made its calls: active means hit-call score of the fitted dose curve at least 0.9, where 1 is the maximum; inactive means score below 0.9.

Signal transducer and activator of transcription 3 (Homo sapiens), sequence (P40763 whole entry, looked up): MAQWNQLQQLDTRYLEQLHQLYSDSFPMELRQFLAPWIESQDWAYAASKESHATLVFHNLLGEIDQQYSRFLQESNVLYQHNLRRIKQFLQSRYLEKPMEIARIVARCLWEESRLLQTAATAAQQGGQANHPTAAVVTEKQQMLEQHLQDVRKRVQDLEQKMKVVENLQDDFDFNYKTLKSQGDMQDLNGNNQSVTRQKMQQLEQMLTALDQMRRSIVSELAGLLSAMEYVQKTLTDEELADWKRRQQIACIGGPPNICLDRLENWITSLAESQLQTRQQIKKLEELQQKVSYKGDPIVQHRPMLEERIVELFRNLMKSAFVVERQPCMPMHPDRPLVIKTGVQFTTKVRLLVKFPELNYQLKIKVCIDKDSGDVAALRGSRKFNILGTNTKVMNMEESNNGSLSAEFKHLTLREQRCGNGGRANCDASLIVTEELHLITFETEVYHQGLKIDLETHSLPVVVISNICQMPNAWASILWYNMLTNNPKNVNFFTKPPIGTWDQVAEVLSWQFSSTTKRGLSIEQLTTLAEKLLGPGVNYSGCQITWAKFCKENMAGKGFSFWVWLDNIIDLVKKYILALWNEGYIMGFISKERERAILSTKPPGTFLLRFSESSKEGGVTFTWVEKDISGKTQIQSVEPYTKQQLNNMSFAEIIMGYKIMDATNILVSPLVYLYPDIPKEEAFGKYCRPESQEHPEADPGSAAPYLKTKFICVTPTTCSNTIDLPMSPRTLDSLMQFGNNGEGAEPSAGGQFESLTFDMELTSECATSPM
Transcription factor Sp1 (Homo sapiens), sequence (P08047 whole entry, looked up): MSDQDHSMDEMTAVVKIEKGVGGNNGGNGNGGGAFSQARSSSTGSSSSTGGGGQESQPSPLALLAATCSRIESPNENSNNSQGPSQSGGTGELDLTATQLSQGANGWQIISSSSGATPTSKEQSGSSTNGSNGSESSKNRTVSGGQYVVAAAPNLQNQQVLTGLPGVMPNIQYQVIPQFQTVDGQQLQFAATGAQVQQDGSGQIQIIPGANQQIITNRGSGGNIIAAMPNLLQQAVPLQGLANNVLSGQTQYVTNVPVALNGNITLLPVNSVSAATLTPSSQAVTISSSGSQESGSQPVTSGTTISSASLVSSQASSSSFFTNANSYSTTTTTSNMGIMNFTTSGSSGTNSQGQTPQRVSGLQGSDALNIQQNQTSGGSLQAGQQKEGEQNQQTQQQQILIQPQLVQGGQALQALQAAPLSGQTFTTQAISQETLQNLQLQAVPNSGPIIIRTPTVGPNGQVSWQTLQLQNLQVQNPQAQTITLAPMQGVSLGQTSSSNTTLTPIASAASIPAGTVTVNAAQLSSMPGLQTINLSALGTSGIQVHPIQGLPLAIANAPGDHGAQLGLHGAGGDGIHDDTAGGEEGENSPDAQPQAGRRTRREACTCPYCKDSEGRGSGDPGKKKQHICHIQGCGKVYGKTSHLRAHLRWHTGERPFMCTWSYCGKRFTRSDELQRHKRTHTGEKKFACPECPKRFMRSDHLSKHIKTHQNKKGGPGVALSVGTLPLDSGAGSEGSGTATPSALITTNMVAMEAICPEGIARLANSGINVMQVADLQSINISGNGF
Hypoxia-inducible factor 1-alpha (Homo sapiens), sequence (Q16665 whole entry, looked up): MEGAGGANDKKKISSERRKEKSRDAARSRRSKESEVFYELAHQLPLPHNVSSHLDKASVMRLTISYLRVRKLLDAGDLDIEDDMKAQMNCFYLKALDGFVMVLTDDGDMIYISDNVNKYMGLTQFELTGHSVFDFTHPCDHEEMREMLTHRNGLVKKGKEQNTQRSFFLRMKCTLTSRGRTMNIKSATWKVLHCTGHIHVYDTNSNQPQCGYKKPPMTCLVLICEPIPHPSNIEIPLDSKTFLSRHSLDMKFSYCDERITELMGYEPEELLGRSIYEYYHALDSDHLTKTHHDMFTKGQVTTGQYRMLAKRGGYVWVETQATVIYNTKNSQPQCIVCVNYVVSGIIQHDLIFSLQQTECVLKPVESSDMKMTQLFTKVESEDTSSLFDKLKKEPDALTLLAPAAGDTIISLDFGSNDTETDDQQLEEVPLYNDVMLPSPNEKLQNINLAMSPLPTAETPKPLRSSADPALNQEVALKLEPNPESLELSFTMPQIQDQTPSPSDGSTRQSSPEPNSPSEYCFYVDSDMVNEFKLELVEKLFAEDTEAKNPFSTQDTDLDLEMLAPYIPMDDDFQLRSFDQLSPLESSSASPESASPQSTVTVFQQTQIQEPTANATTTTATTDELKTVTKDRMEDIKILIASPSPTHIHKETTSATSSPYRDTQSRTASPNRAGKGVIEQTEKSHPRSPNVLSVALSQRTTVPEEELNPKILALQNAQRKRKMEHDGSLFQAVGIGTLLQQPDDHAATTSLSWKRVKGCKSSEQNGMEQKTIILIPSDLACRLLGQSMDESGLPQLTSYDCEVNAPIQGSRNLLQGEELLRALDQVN
Heat shock factor protein 1 (Homo sapiens), sequence (Q00613 whole entry, looked up): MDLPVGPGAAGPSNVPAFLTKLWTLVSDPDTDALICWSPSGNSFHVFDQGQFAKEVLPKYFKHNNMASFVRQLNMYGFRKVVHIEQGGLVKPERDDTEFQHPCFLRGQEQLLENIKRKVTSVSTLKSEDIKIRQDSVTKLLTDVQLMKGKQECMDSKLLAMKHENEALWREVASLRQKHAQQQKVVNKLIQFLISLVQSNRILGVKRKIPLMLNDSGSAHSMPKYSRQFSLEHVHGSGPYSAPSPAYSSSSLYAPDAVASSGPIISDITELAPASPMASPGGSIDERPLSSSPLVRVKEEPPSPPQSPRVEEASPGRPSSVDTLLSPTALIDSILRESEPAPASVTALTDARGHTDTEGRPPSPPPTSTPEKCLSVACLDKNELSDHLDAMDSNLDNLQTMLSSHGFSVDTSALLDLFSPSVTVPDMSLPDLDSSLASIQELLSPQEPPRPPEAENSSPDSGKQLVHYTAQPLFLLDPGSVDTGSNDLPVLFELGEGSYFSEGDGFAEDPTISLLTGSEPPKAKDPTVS
Paired box protein Pax-6 (Homo sapiens), sequence (P26367 whole entry, looked up): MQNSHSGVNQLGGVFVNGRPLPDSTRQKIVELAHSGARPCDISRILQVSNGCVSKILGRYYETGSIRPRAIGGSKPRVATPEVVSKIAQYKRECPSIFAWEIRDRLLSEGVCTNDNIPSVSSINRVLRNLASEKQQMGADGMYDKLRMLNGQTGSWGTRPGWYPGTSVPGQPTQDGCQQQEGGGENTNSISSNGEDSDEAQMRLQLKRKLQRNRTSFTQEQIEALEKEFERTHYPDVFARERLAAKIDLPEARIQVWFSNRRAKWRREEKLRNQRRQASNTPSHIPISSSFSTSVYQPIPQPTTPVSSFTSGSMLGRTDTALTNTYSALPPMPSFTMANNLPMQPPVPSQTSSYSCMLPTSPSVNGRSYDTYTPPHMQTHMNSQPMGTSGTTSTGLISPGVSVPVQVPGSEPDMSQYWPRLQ
Bile acid receptor (Homo sapiens), sequence (Q96RI1 whole entry, looked up): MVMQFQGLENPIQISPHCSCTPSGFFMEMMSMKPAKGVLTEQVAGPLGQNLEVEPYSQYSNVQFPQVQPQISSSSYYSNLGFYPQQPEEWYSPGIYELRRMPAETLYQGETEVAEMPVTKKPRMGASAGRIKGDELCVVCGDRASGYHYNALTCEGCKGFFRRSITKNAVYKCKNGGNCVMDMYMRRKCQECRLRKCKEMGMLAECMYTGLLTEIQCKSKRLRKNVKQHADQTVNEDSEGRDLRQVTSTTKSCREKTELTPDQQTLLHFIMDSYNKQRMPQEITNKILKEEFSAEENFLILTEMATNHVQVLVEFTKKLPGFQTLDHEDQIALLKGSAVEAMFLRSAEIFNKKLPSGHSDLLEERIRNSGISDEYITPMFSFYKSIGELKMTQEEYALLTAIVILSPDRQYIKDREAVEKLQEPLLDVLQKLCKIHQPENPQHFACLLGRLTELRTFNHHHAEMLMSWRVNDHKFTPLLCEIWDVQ
Hepatocyte nuclear factor 6 (Homo sapiens), sequence (Q9UBC0 whole entry, looked up, the tested form may be a part): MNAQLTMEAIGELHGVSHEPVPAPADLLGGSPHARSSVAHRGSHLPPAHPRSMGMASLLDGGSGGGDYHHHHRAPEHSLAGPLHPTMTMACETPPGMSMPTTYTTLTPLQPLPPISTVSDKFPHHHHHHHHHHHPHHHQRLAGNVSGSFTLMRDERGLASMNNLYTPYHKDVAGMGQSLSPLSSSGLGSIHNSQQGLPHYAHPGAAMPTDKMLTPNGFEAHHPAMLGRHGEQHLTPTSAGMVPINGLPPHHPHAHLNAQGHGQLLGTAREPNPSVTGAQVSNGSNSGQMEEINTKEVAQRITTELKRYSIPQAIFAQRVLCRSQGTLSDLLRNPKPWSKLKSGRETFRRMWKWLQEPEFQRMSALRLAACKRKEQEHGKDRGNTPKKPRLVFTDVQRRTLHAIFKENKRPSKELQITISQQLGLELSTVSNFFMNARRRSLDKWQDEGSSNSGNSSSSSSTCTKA

With `CCCCCc1cccc(=O)o1`, the molecule was classed as inactive in assay [1], in assay [2], in assay [3], in assay [4], in assay [5] and in assay [6]. For the same molecule, the outcome in [7], in assay [8], in assay [9], in assay [10], in assay [12] and in assay [13] was inactive. Besides, the molecule was classed as inactive in assay [14], in assay [15], in assay [16] and in assay [17]. For the same molecule, the AC50 in [11] is 25.1 µM (active).
Regarding `CCCCOCCOC(=O)c1ccccc1C(=O)OCCOCCCC`, the call in assay [1], in assay [2], in [3], in [4], in assay [5] and in assay [6] was inactive. Also, the outcome in [7], in assay [9], in [12], in assay [13], in assay [14] and in assay [15] was inactive. Further, the outcome in assay [18] and in assay [17] was inactive. Also, the AC50 in assay [8] was 23.4 µM (active); in assay [11], 5.46 µM (active).
On to `CC1(C)[C@H](C=C(Cl)Cl)[C@H]1C(=O)OCc1cccc(Oc2ccccc2)c1`, for which the call in assay [1], in assay [19], in assay [3], in [4], in [5] and in assay [6] was inactive. The outcome in assay [20], in assay [7], in assay [8], in assay [9], in [10] and in assay [13] was inactive. In addition, the call in [14], in [15], in assay [16], in assay [18] and in [17] was inactive. In [11], the AC50 was 3.1 µM (active).
`CC/C=C\CCOC(=O)C(C)C`: the outcome in [1], in assay [19], in assay [3], in assay [4], in assay [5] and in assay [6] was inactive. Further, the molecule was called inactive in [20], in assay [7], in assay [8], in assay [10], in [11] and in [14]. In addition, the call in [15], in [16], in assay [18] and in assay [17] was inactive.
